Inconclusive results are not listed. Active and inactive are the calls of the source. Calls come from the whole dose curve.

Sequence of Thyrotropin receptor (Homo sapiens) (P16473 whole entry, looked up): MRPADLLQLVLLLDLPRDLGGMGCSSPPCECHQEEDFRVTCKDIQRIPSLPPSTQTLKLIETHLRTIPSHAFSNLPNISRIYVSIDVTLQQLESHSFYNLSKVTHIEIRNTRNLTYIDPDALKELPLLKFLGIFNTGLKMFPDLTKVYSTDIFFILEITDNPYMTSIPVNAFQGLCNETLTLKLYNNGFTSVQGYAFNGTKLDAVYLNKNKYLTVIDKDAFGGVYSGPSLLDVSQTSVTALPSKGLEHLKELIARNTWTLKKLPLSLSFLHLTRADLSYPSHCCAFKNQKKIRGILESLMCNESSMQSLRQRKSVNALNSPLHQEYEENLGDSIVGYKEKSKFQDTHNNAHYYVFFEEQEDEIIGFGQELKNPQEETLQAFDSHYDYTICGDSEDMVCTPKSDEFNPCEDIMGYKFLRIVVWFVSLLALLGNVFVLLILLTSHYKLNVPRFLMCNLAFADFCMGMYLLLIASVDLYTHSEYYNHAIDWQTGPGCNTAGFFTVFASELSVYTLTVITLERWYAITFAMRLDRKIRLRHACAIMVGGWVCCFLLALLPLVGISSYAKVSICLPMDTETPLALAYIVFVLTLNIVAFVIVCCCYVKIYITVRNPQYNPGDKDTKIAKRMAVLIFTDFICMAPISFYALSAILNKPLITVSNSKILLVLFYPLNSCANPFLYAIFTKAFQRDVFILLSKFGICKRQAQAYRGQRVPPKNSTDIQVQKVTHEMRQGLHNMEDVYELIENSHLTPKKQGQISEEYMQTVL

For this assay, the target named is Thyrotropin receptor (Homo sapiens) (UniProt P16473). The experiment in a line: qHTS assay to identify small molecule agonists of the thyroid stimulating hormone receptor (TSHR) signaling pathway (AID 1224843). Note: nearly all actives have a fitted effect of over 45% in size. The note with it: TSHR-HEK293 cells, cAMP HTRF, agonist mode, 30 min; series mostly up to 92.4 µM. The text has this:
National Center for Advancing Translational Sciences [NCATS]
NIH Chemical Genomics Center [NCGC]
U.S. Environmental Protection Agency [EPA]
National Institutes of Environmental Health Sciences [NIEHS]
National Toxicology Program [NTP]
U.S. Food and Drug Administration [FDA]
TSHR is the receptor for thyrotropin (thyroid stimulating hormone or TSH), a member of the glycoprotein hormone family. TSH is released by the anterior pituitary gland and is the main regulator of thyroid gland growth and development. Upon binding circulating thyrotropin, a G-protein signal cascade activates adenylyl cyclase and […] cAMP concentration is increased. cAMP is a key second messenger involved extensively in cellular signal transduction pathways associated with the majority of G-protein coupled receptors (GPCRs). The activation of these GPCRs by neurotransmitters, lipids, nucleotides, peptides and hormones results in the activation or the inhibition of plasma membrane-bound adenylate cyclase through heterotrimeric G-proteins. A cell-based TSHR assay was used to screen the Tox21 10K library for compounds that can modulate TSHR in agonist mode.
Tox21 Assay Protocol Summary:
TSHR-Hek293 cells were dispensed at 800 cells/4uL/well in 1536-well white plates using a Multidrop dispenser. […] The plates were incubated at room temperature for 30 min. 2.5 ul/well of cAMP-d2 and 2.5ul/well of anti-cAMP-cryptate was added respectively into the assay plates using a Flying Reagent Dispenser. After 1 hr incubation at room temperature, the fluorescence intensity in the plates was measured using an Envision plate reader. Each test compound was measured at 15 concentrations and in triplicates.
On the technique in general: Quantitative high-throughput screening tests each substance at several concentrations.
In the case of `CN(C)CCOC(=O)COc1ccc(Cl)cc1`, the result was inactive.

As for `CCCCCCCCCCN`, the compound was classed as inactive.

In the case of `NCCN1CCNCC1`, the compound was called inactive.

Turning to `N[C@H](Cc1c[nH]c2ccccc12)C(=O)O`, the call was inactive.

In the case of `C=CC(=O)OCCC(=O)O`, the call was inactive.

On to `OCc1cccc(Oc2ccccc2)c1`, for which the compound was classed as inactive.

With `CC(C)CC(C)O` (stereo not given), the compound was called inactive.

For `CC1(C)NC(=O)NC1=O`, the outcome was inactive.

In the case of `COc1ccc(OC)cc1`, the result was inactive.

On to `CCCOC(=O)c1ccccc1`, for which the compound was called inactive.

With `CC(C)CC(=O)CC(C)CC(C)C` (stereo not given), the result was inactive.

With `C[C@]12CCC(=O)C=C1CC[C@@H]1[C@@H]2[C@@H](O)C[C@@]2(C)[C@H]1CC[C@]2(O)C(=O)CO`, the outcome was inactive.

As to `CC(=O)CCC=C(C)C`, the outcome was inactive.

Take `COc1ccc(N)c(C)c1`: the result was inactive.

As to `CCOCCOCCOCCO`, the compound was called inactive.

With `CCNc1cccc(C)c1`, the outcome was inactive.

Consider `O=C1C(c2[nH]c3ccccc3c2O)=Nc2ccccc21`, for which the result was inactive.

For the compound `C=CC[N+](C)(C)CC=C`, the outcome was inactive.

With `COc1cc(OC)c(C(=O)CCCN2CCCC2)c(OC)c1`, the compound was called inactive.

Take `CC(=O)OCc1ccccc1`: the compound was classed as inactive.

For `CC(=O)OCCOC(C)=O`, the compound was called inactive.

As for `CC(=O)CC(C)(C)O`, the call was inactive.

In the case of `c1ccc(Oc2ccccc2)cc1`, the compound was classed as inactive.

With `CCCCOC(=O)c1ccc(N)cc1`, the compound was called inactive.

Take `CC1(C)OC[C@@H]2O[C@@]3(C(=O)O)OC(C)(C)O[C@H]3[C@@H]2O1`: the call was inactive.

Consider `COc1ccc(CCC(C)=O)cc1`, for which the outcome was inactive.

In the case of `CN(C)c1ccc(O)c2c1C[C@H]1C[C@H]3[C@H](N(C)C)C(=O)C(C(N)=O)=C(O)[C@@]3(O)C(=O)C1=C2O`, the call was inactive.

On to `NC(=S)NNC(N)=S`, for which the result was inactive.

For the compound `CCCCCCCCCCO`, the compound was classed as inactive.

With `CC(C)(C)c1cc(Cc2cc(C(C)(C)C)c(O)c(C(C)(C)C)c2)cc(C(C)(C)C)c1O`, the outcome was inactive.

For the compound `Clc1ccccn1`, the outcome was inactive.

For the compound `CCCCCCCCCCCC(=O)OC`, the outcome was inactive.

For `CCOC(=O)c1ccc(N)cc1`, the compound was classed as inactive.

Regarding `C=CC(C)CCCC(C)(C)O` (stereo not given), the outcome was inactive.

In the case of `O=C(O)c1ccccc1C(=O)O`, the compound was called inactive.

Turning to `C[Si]1(C)O[Si](C)(C)O[Si](C)(C)O[Si](C)(C)O1`, the outcome was inactive.

Turning to `O=C(O)/C=C/C(=O)O`, the compound was called inactive.

As for `CCCCC(C=O)CC` (stereo not given), the result was inactive.

Take `CNC(=O)Oc1ccc2c(c1)[C@]1(C)CCN(C)[C@@H]1N2C`: the result was inactive.

With `CC(CCO)CC(C)(C)C` (stereo not given), the call was inactive.

The values above are taken from PubChem BioAssay (Tox21).
